Compound activity deposited in PubChem by several laboratories.
EP2 mod: modulates human prostaglandin E2 receptor EP2 signaling | AID 940 | P43116 | EP2-expressing cells, cAMP HTRF FRET, PGE2 co-stimulation | hit rate 0.83% among 260,000 | induction, % at 25 µM;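 active = compounds whose cAMP rise, as percent of the full-agonist control response, exceeds 60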;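 note: rat C6 glioma line stably carrying human EP2 under a CMV promoter; the protocol text gives 20 µM as final concentration; 100% = response of wells given 1 µM PGE2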
Target sequence (P43116 whole entry, looked up): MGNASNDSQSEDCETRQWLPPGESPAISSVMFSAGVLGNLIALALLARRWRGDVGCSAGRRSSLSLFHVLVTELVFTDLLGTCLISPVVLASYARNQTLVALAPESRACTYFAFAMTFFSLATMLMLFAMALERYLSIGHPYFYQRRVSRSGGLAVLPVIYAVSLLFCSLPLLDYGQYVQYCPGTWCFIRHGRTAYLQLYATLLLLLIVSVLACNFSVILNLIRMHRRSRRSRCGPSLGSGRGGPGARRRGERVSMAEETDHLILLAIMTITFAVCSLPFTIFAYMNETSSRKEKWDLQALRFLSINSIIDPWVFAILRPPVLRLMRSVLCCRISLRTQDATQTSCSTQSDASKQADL
PGE2 EP2 inh: blocks the human prostaglandin E2 receptor EP2; hit rate 0.52% among 260,000; inhibition, % at 25 µM; AID 1422; C6 glioma cells expressing human EP2, cAMP TR-FRET; cells stimulated with saturating PGE2;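 active = percent inhibition above 40 after rounding to a whole number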;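 note: rat C6 glioma host cells with rolipram phosphodiesterase inhibitor present; the protocol text gives 20 µM as final concentration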
CHT PAM: human CHT allosteric activation; CHT-expressing cells, membrane potential dye, choline EC20; stronger effect = higher value; LV-AA mutant CHT in HEK293 cells; B-score at 10 µM; hit rate 0.49% among 310,000; AID 488977;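 active = initial fluorescence not abnormally high and integrated response B-score, plate-corrected, over 3 SD above library mean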
CHT inh: inhibits the human high affinity choline transporter; Q9GZV3; CHT-expressing cells, membrane potential dye, choline response; stronger effect = lower value; B-score at 10 µM; hit rate 0.86% among 310,000; AID 488975;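 active = B-score over 3 SD under the library average, and starting fluorescence ratio not unusually high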;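 note: choline stimulus applied at its EC90 after an EC20 pre-addition; B-score computed on integrated fluorescence ratio after choline addition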
CHT block conf: confirmation of human choline transporter CHT inhibitors | shares compounds with CHT inh | CHT activity remaining % of control (stronger effect = lower value), % at 10 µM | AID 493221 | CHT-expressing cells, choline membrane potential dye; LV-to-AA substituted CHT, HEK293 cells | hit rate 70% among 2,400;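 active = choline transporter activity left, mean of duplicates at 10 µM, below buffer-only control mean minus 3 SD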;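 note: depolarization triggered by choline at its EC90 following an EC20 pre-addition; 0% = hemicholinium-3 full block and 100% = buffer-only control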
HEK293 MPD ctr: CHT inhibitor counter-screen hit in parental HEK293 cells. shares compounds with CHT inh. membrane potential dye, choline response; active = decrease or increase beyond buffer ±3SD. membrane potential ratio readout (active if shifted either direction beyond buffer ±3SD; no single direction) at 10 µM. hit rate 4% among 2,400;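 note: parental cells lack the transporter so any hit is non-specific; ratio is peak minus trough fluorescence over baseline after EC90 choline challenge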
* hit, by the source's call; i = inactive; x = no result shown. Rows were chosen to be rich in hits. Some 2% of all compounds tested hit in one or more screens of this group.

SMILES | EP2 mod | PGE2 EP2 inh | CHT PAM | CHT inh | CHT block conf | HEK293 MPD ctr
CC1CCN(C(=O)CCSc2nc(-c3ccc4c(c3)OCO4)cc(C(F)(F)F)n2)C(C)C1 (stereo unspecified) | -110 | 12 | x | x | x | x
COc1cc(/C=N\Nc2nc3ccccc3[nH]2)cc(OC)c1OC | -75 | 17 | i | i | x | x
CCOc1ccc2[nH]c(=O)c(C(c3nnnn3C(C)(C)C)N3CCOCC3)cc2c1 (stereo unspecified) | -29 | 12 | x | x | x | x
Cc1ccc2c(c1)-c1cc(C)nn1C(c1c[nH]c3ccccc13)N2 (stereo unspecified) | -56 | 17 | x | x | x | x
O=C(O)CSCC(=O)NCc1c(Cl)cccc1Oc1ccccc1 | 6 | 8 | i | i | x | x
COc1ccc(CN(Cc2cncn2C)CC2CCCO2)c(OC)c1 (stereo unspecified) | 29 | 3 | x | x | x | x
CCc1c(C)nc2ncnn2c1N1CCN(S(=O)(=O)c2ccc(OC)cc2)CC1 | -30 | 14 | i | -6.3* | 50%* | i
N#CCN1CCN(CCC(=O)Nc2ccc(OCc3ccccc3)cc2)CC1 | -17 | 21 | i | i | i | i
CC(C)OC(=O)c1c(NC(=O)C2CC=CCC2C(=O)O)sc2c1CCCCC2 (stereo unspecified) | x | x | i | -5.2* | i | i
O=C(Nc1ccc(F)cc1F)c1nc2ncccn2n1 | 1 | 7 | x | x | x | x
CC(Oc1ccccc1Cl)C(=O)Nc1ccc(S(=O)(=O)Nc2nccs2)cc1 (stereo unspecified) | x | x | i | -7.7* | 65%* | i
CCc1nnc(NS(=O)(=O)c2ccc(NC(=S)NC(=O)/C=C/c3ccc([N+](=O)[O-])cc3)cc2)s1 | -59 | 5 | i | i | x | x
N#CC(C#N)=c1ccc2c(c1)N1C3=C(CCCC3)CC3CCCCC31N=2 (stereo unspecified) | 39 | 12 | i | -11* | 62%* | i
CN(C)C(=O)N1CCN(S(=O)(=O)c2ccc3ccccc3c2)CC1 | -77 | 5 | i | -6.7* | 5.6%* | i
COc1ccc(-c2cc(=O)oc(-c3cccc(C)c3)n2)cc1 | 8 | 13 | i | -14* | i | i
CCNc1cc(Cl)nc(SC)n1 | 26 | x | i | -14* | -6.5%* | i
N#C/C(C(N)=O)=c1/ccc2c(c1)N1C3=C(CCCC3)CC3CCCCC31N=2 (stereo unspecified) | 27 | 11 | i | -15* | 23%* | i
O=C1c2ccccc2C(=O)N1CCCCSc1nnc2c(Cl)cc(Cl)cn12 | -2 | 6 | i | -5.4* | i | i
O=C1NN(c2ccccc2)C(=O)/C1=C/c1coc2ccccc2c1=O | 1 | 7 | i | -5.3* | 31%* | i
COc1ccccc1CN(C)C(=O)c1ccc(COc2ccccc2)cc1 | x | x | i | i | x | x
CC(=O)CSc1nc(N)c(C#N)c(-c2cccs2)c1C#N | -3 | 16 | i | i | x | x
COCCn1c(SCC(=O)Nc2ccc(OC)cc2)nnc1-c1ccncc1 | 7 | 8 | x | x | x | x
O=C(CSc1c2c(nc3ccc(Cl)cc13)CCCC2)NCCCN1CCOCC1 | 17 | 9 | i | -8.6* | 18%* | i
CC1CCC(NC(=O)Cn2c3c(c(-c4ccccc4Cl)cc2=O)CCC3)CC1 (stereo unspecified) | 17 | 8 | i | -6.8* | 46%* | i
Nc1ccc(C2(c3ccc(N)cc3)C(=O)Nc3ccccc32)cc1 | -11 | 6 | i | -14* | -27%* | 9*
SMILES | EP2 mod | PGE2 EP2 inh | CHT PAM | CHT inh | CHT block conf | HEK293 MPD ctr
O=C(c1ccncc1)c1ccc(N2CCN(C3CC(=O)N(Cc4cccs4)C3=O)CC2)cc1 (stereo unspecified) | -75 | 10 | i | -5.6* | i | i
O=C(O)CCC(NC(=O)c1ccccc1C(=O)O)C(=O)O (stereo unspecified) | 15 | 5 | x | x | x | x
Cc1cccc(NC2=C(NCCO)C(=O)c3ccccc3C2=O)c1 | 23 | 9 | i | -7.7* | 45%* | 2.5*
COc1ccc(N2CC(C(=O)OCC(=O)Nc3ccccc3F)CC2=O)cc1 (stereo unspecified) | -24 | 4 | x | x | x | x
Cc1ccsc1CN(CCCN1CCOCC1)Cc1ccccc1 | -10 | 5 | x | x | x | x
C=CCNC(=S)N1CCN(c2ncc3c(=O)c(C(=O)O)cn(CC)c3n2)CC1 | 36 | 7 | i | i | x | x
O=C(c1ccco1)N1CCN(C(=O)c2ccc(COc3ccc(Cl)cc3Cl)o2)CC1 | x | 1 | i | -6.3* | i | i
Cc1ccc(NC(=O)COC(=O)CN2C(=O)COc3ccccc32)cc1 | -10 | 9 | i | -5* | 43%* | i
